Results filed as inconclusive are left out. The source made the active and inactive calls. Unless noted, calls come from the whole dose curve.

The nature of experiment [1]: Nuclear factor erythroid 2-related factor 2/antioxidant responsive element (Nrf2/ARE) small molecule agonists: qHTS cell viability counter screen in human keratinocytes (AID 1919968; active = well fitted curve in the direction sought with a large enough effect in the repeat runs; an effect the other way counts as inactive or inconclusive; note: nearly all actives have a fitted effect of over 55% in size; note: potency is the fitted concentration of half-maximal effect). In short, it runs like this: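 Cells of the KeratinoSens line were plated at 1,500 per well and left for 5 h before compound transfer from DMSO stocks. After a 23 h incubation (37 C, 5% CO2), CellTiter-Fluor was added. Signal was taken as fluorescence intensity 1 h later.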
A general note: In qHTS, concentration-response curves come from the screen itself.

The nature of experiment [2]: Nuclear factor erythroid 2-related factor 2/antioxidant responsive element (Nrf2/ARE) small molecule agonists: luciferase reporter gene qHTS assay in human keratinocytes (AID 1919969). Note: nearly all actives have a fitted effect of over 35% in size. Note: potency is the fitted concentration of half-maximal effect.
Experiment [3] concerns the target Gonadotropin-releasing hormone receptor (Homo sapiens) (UniProt P30968). Description: Human gonadotropin-releasing hormone receptor (GnRHR) small molecule agonists, calcium flux assay in GnRHR-HEK293 cells (AID 1920063). Note: nearly all actives have a fitted effect of over 35% in size. The method in brief:
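Compounds dissolved in DMSO are pin-transferred onto dye-loaded GnRHR-HEK293 cells, which were seeded 18 h before at 37 C/5% CO2. Calcium signal is read as fluorescence intensity at 1 s intervals for 3 min.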
For orientation: Calcium flux is commonly read through the fluorescence of an indicator in the cells.

Experiment [4] has as its target KiSS-1 receptor (Homo sapiens) (UniProt Q969F8). Description: Human kisspeptin (KISS1R) small molecule agonists, calcium flux assay in KISS1R-HEK293 cells (AID 1920064; active = well fitted curve in the direction sought with a large enough effect in the repeat runs; an effect the other way counts as inactive or inconclusive). The method in brief: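 Cell line: HEK293, stable human KISS1R. Dye loading 1 h at 37 C after 18 h culture. Read: kinetic fluorescence, 480/540 nm, 3 min at 1 s intervals.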
The nature of experiment [5]: G protein-coupled receptor (GPCR) small molecule agonists, calcium flux assay: HEK293 wild type cell line counter screen (AID 1920065). The method in brief: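 Tox21 10K compounds, 15 concentrations each in triplicate, pin-transferred in DMSO onto dye-loaded cells; kinetic read at 480/540 nm for 3 min, 1 s intervals.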
Experiment [6] in a line: p53 small molecule agonists, cell-based qHTS assay with human liver microsomes: qHTS cell viability counter screen (AID 1963579). Note: nearly all actives have a fitted effect of over 45% in size. The method in brief: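 Metabolically activated exposure: compounds, human liver microsomes and NADPH (0.5 mg/mL final apiece) were added to p53RE-bla cells seeded 5 h earlier, left 16 h at 37 C, and then assessed for viability by CellTiter-Glo luminescence.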

A short description of experiment [7]: p53 small molecule agonists, cell-based qHTS assay with rat liver microsomes: qHTS cell viability counter screen (AID 1963580). Note: nearly all actives have a fitted effect of over 45% in size. The method in brief: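 Rat liver microsome (0.5 mg/mL final) and NADPH (0.5 mg/mL final) co-incubation with compounds for 16 h at 37 C on HCT-116 p53RE-bla cells; cytotoxicity taken from intracellular ATP luminescence.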
Experiment [8] is described as follows: p53 small molecule agonists, cell-based qHTS assay: qHTS cell viability counter screen (AID 1963581). Note: nearly all actives have a fitted effect of over 45% in size. The method in brief: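 ATP content measured by luminescence in HCT-116 p53RE-bla cells treated 16 h at 37 C, same wells as the reporter screen.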
Experiment [9] deals with 5-hydroxytryptamine receptor 2A (Homo sapiens) (UniProt P28223). Put plainly: 5-hydroxytryptamine receptor 2A (HTR2A) small molecule antagonists, cell-based qHTS assay (AID 1963586). Note: nearly all actives have a fitted effect of over 45% in size. Note: potency is the fitted concentration of half-maximal effect. The method in brief:
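CHO cells stably expressing human HTR2A were plated for 18 h at 37 C, then loaded with calcium dye for 1 h. Compounds were preincubated 5 min at room temperature before DOI (4 nM solution) was added. Kinetic fluorescence was read for 3 min.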

Experiment [10] shares this target. Put plainly: 5-hydroxytryptamine receptor 2A (HTR2A) small molecule agonists, cell-based qHTS assay (AID 1963587). Note: nearly all actives have a fitted effect of over 30% in size. Note: potency is the fitted concentration of half-maximal effect. The method in brief: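 Kinetic calcium-flux fluorescence (2 min, 1 sec intervals) after compound addition in agonist mode. HTR2A-CHO cells were cultured 18 h, then dye-loaded 1 h at 37 C.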
For experiment [11], the target named is Muscarinic acetylcholine receptor M1 (Homo sapiens) (UniProt P11229). Put plainly: Cholinergic receptor muscarinic 1 (CHRM1) small molecule antagonists, cell-based qHTS assay (AID 1963588). Note: nearly all actives have a fitted effect of over 40% in size. In short, it runs like this:
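Compounds were tested at 15 concentrations in three independent runs. Dye-loaded CHRM1-CHO cells were exposed 5 min at room temperature before stimulation by acetylcholine added at 50nM. Intracellular calcium was read kinetically on FDSS for 3 min.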

Experiment [12] has the same target. Put plainly: Cholinergic receptor muscarinic 1 (CHRM1) small molecule agonists, cell-based qHTS assay (AID 1963589). Note: nearly all actives have a fitted effect of over 35% in size. In short, it runs like this:
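Homogeneous fluorescence calcium flux, agonist mode. Human M1-expressing CHO cells; compound dosed at 15 concentrations, three independent runs; signal sampled every 1 sec.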

Experiment [13] addresses Beta-2 adrenergic receptor (Homo sapiens) (UniProt P07550). Put plainly: Adrenergic beta2 receptor (ADRB2) small molecule antagonists, cell-based qHTS assay (AID 1963592). Note: nearly all actives have a fitted effect of over 50% in size. Note: potency is the fitted concentration of half-maximal effect. The method in brief: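 Assay format: CHO-ADRB2 cells, 18-20hr seeding at 37C/5% CO2, then compound plus 1nM isoproterenol agonist mix for 0.5hr RT. Homogeneous time-resolved fluorescence cAMP detection after 1hr, expressed as 665/615 nm ratio.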

The target is the same in experiment [14]. Put plainly: Adrenergic beta2 receptor (ADRB2) small molecule agonists, cell-based qHTS assay (AID 1963593).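 Note: CHO cells stably overexpressing human ADRB2.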 The method in brief:
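CHO cells stably over-expressing ADRB2 were plated overnight at 37C, then dosed with compounds plus a stimulation mix containing 100uM IBMX and 25uM Ro-20-1724 for 0.5hr at room temperature. cAMP was measured by HTRF competition, 1hr.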

Experiment [15] has as its target D(2) dopamine receptor (Homo sapiens) (UniProt P14416). Description: Dopamine D2 receptor (DRD2) small molecule agonists, cell-based qHTS assay (AID 1963594). Note: nearly all actives have a fitted effect of over 35% in size. The method in brief:
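cAMP accumulation in DRD2-HEK293 cells measured by HTRF after 1 h detection; compounds added 10 min before NKH477 (200nM […]) forskolin-analogue stimulation, 30 min at room temperature, with Ro20-1724 present at 0.1 mM final.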

Experiment [16] has the same target. Description: Dopamine D2 receptor (DRD2) small molecule antagonists, cell-based qHTS assay (AID 1963595; active = well fitted inhibition curve with a large enough effect in the signal ratio in the repeat runs, with a control signal flat; the % refers to the signal ratio; note: potency is the fitted concentration of half-maximal effect). The method in brief: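 Antagonist mode in DRD2-HEK293 cells: after compound addition with 0.1 mM Ro20-1724, cells received quinpirole (12 nM) and NKH477 (200 nM) for 30 min at room temperature; HTRF cAMP read after 1 h detection.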
A short description of experiment [17]: cAMP Responsive Elements (CRE) small molecule agonists, cell-based qHTS assay (AID 1963590). The method in brief:
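HEK 293T cells stably bearing CRE-bla were plated at 2,000 cells per well and rested 18 h. Compounds, positive controls or DMSO were added for 3 h at 37 C. LiveBLAzer B/G substrate was then loaded for 2 h at room temperature.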

A short description of experiment [18]: cAMP Responsive Elements (CRE) small molecule antagonists, cell-based qHTS assay (AID 1963591; active = well fitted inhibition curve with a large enough effect in the signal ratio in the repeat runs, not every such curve was filed as active; the % refers to the signal ratio). The method in brief: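 First, CRE-bla HEK293T cells settled 18 h at 37 C. Next, compound and 0.25 uM final NKH477 were applied for 3 h. Last, LiveBLAzer B/G substrate was loaded for 2 h at room temperature.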

Muscarinic acetylcholine receptor M1 (Homo sapiens), sequence (P11229 whole entry, looked up): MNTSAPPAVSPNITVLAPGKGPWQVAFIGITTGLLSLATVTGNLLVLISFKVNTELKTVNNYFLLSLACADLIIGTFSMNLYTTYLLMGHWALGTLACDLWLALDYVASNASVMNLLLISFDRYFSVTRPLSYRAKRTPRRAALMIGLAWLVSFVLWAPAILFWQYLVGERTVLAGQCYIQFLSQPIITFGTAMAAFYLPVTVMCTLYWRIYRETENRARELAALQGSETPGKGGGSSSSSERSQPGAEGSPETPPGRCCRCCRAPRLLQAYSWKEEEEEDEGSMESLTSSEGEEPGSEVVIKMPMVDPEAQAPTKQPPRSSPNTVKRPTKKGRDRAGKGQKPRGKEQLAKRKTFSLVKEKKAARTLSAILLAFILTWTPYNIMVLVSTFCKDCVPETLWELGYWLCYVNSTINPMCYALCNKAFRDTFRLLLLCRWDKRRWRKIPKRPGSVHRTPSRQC
Beta-2 adrenergic receptor (Homo sapiens), sequence (P07550 whole entry, looked up): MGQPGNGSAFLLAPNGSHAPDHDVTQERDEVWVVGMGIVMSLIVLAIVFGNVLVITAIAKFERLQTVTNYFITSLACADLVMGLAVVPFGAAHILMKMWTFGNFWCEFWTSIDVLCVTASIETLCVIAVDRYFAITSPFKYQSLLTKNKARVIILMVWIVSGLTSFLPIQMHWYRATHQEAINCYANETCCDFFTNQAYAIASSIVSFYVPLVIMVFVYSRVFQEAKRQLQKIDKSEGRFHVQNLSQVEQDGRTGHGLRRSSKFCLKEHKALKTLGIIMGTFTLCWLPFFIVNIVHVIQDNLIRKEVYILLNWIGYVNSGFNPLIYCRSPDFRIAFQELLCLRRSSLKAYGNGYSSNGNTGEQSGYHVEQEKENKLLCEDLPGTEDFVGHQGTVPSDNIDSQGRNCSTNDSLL
KiSS-1 receptor (Homo sapiens), sequence (Q969F8 whole entry, looked up): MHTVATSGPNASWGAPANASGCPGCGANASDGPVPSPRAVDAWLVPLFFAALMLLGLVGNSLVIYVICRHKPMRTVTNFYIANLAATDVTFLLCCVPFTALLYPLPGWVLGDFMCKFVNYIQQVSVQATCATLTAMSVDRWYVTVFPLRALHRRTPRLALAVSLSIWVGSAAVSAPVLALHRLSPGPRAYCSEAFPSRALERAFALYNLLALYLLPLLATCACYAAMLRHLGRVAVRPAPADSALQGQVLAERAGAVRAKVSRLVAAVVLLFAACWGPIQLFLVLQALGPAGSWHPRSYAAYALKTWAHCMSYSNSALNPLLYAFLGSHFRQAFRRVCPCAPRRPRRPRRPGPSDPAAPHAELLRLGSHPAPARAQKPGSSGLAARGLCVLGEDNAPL
5-hydroxytryptamine receptor 2A (Homo sapiens), sequence (P28223 whole entry, looked up): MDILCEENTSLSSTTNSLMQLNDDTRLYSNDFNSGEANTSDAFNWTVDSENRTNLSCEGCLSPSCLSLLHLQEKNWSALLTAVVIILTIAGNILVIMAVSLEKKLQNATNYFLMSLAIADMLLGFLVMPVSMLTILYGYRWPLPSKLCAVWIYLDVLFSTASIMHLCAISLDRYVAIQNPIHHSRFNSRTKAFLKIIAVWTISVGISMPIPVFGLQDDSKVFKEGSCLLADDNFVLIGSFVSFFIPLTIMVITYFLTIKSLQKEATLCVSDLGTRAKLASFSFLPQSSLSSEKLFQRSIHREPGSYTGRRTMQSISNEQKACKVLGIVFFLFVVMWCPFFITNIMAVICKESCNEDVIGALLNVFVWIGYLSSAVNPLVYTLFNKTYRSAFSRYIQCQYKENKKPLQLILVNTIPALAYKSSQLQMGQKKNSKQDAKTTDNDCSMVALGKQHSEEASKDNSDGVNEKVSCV
D(2) dopamine receptor (Homo sapiens), sequence (P14416 whole entry, looked up): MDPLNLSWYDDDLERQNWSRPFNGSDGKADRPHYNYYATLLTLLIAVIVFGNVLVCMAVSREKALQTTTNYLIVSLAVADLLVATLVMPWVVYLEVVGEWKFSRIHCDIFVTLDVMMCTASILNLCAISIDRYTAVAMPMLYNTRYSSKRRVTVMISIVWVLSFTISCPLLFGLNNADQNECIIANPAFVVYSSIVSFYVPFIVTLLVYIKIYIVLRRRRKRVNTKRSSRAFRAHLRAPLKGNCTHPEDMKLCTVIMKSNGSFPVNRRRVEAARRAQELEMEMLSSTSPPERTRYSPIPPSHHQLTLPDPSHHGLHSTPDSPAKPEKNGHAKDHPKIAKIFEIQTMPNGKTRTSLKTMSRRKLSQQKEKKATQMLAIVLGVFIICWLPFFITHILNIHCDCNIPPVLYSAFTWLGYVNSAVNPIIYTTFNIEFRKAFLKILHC
Gonadotropin-releasing hormone receptor (Homo sapiens), sequence (P30968 whole entry, looked up): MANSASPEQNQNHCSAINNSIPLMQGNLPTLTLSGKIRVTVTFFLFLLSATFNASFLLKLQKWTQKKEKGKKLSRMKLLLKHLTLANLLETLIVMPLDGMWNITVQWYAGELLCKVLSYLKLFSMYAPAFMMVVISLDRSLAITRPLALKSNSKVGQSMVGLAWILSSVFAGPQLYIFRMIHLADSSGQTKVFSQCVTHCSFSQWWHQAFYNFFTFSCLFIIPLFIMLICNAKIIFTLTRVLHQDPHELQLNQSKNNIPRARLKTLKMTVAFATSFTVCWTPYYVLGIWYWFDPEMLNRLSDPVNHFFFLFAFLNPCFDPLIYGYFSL

Consider `CCOc1ccc2[nH]cc(C(=O)NCc3ccccc3)c(=O)c2n1`, for which the Potency result in [1], in experiment [2], in experiment [3], in experiment [4], in experiment [5] and in experiment [6] was “inactive” throughout. The Potency entry in experiment [7], in experiment [8], in experiment [9], in experiment [10], in experiment [11] and in [12] was “inactive” throughout. Also, the Potency result in [13], in experiment [14], in [15] and in experiment [16] was “inactive” in each case.

As for `N#CSCSc1nc2ccccc2s1`, the figures for the Potency in [1], in [2] and in experiment [16] were 13.7 µM (active), 9.69 µM (active) and 54.5 µM (active), respectively. For the same compound, the Potency entry in [3], in experiment [4], in experiment [5], in experiment [6], in [7] and in experiment [8] was “inactive” in each case. The Potency entry in experiment [9], in experiment [10], in experiment [11], in experiment [13] and in experiment [15] was “inactive” each time.

As to `Clc1cccc(C(c2ccc3nc[nH]c3c2)n2ccnc2)c1` (stereo not given), the Potency result in experiment [1], in experiment [2], in experiment [3], in experiment [4], in experiment [5] and in experiment [6] was “inactive” in each case. Further, the Potency result in [7], in experiment [8], in [9], in experiment [10], in [11] and in [17] was “inactive” throughout. Moreover, the Potency result in experiment [18], in experiment [13], in experiment [15] and in experiment [16] was “inactive” throughout.

With `C=C(C)C(=O)OCCOCCOC(=O)C(=C)C`, the Potency entry in experiment [1], in experiment [2], in experiment [3], in experiment [4], in [5] and in [6] was “inactive” each time. Besides, the Potency result in experiment [7], in [8], in [9], in experiment [10], in [11] and in experiment [12] was “inactive” in each case. Besides, the Potency entry in experiment [13], in [15] and in experiment [16] was “inactive” throughout.

On to `CC(=O)OCC1=C(C(=O)O)N2C(=O)[C@@H](NC(=O)CSc3ccncc3)[C@H]2SC1`, for which the Potency entry in experiment [1], in experiment [2], in [3], in experiment [4], in experiment [5] and in experiment [6] was “inactive” in each case. Besides, the Potency result in [7], in experiment [8], in experiment [9], in [10], in experiment [11] and in [17] was “inactive” in each case. The Potency entry in experiment [18], in experiment [13], in experiment [14], in experiment [15] and in [16] was “inactive” throughout.

Take `CO[C@]12C[C@@H](COC(=O)c3cncc(Br)c3)CN(C)[C@@H]1Cc1cn(C)c3cccc2c13`: the Potency entry in experiment [1], in experiment [2], in [3], in experiment [4], in experiment [5] and in [6] was “inactive” in each case. Further, the Potency entry in experiment [7], in experiment [8], in experiment [12], in experiment [17], in experiment [18] and in experiment [15] was “inactive” in each case. Moreover, the Potency in [9] is 0.0729 µM (active); in experiment [10], 0.0849 µM (active); in experiment [13], 13.3 µM (active); in [16] it was 26.6 µM (active).

For `CO[C@@]1(NC(=O)Cc2cccs2)C(=O)N2C(C(=O)O)=C(COC(N)=O)CS[C@@H]21`, the Potency entry in experiment [1], in [2], in experiment [3], in experiment [4], in experiment [5] and in experiment [6] was “inactive” each time. Also, the Potency result in experiment [7], in experiment [8], in [9], in experiment [12], in experiment [17] and in experiment [18] was “inactive” throughout. The Potency result in experiment [13], in [14], in [15] and in experiment [16] was “inactive” in each case.

Source of the values: PubChem BioAssay (Tox21).
